The record followed here is the supplement of paper PMC13380429.

The test system of assay [1] is Vero E6 infected with SARS-CoV-2. The experiment in a line: morphology score (similarity to uninfected cells); higher = more like uninfected cells. Conditions: 24 h.
Assay [2] has the same test system. Put plainly: SARS-CoV-2 infection rate relative to infected DMSO; higher = more infection, active = 60 or less. Particulars: 24 h.

`CCn1c(=O)c(-c2cc[nH]n2)cc2c(C)nc(N)nc21` [voxtalisib] (0.833333 µM): the morphology score in assay [1] came to 0.00591. For the same molecule, in assay [2], the SARS-CoV-2 infection rate is 109% (inactive).
Consider `Nc1ccn(C[C@@H](CO)OCP(=O)(O)O)c(=O)n1` [cidofovir] (10 µM), for which the morphology score in assay [1] amounted to 0.0279. Also, in assay [2], the SARS-CoV-2 infection rate was 108% (inactive).
The molecule `Cn1cc(-c2cnn3c(N)c(Br)c([C@@H]4CCCNC4)nc23)cn1` (10 µM) showed a morphology score in assay [1] of 0.535. Moreover, the SARS-CoV-2 infection rate in assay [2] was 82% (inactive).
In turn, `O=C(Nc1ccccc1)OCC(CN1CCCCC1)OC(=O)Nc1ccccc1` (configuration not stated) [diperodon] (10 µM) came in with a morphology score in assay [1] of -0.0894. Besides, the SARS-CoV-2 infection rate in assay [2] was 108% (inactive).
With `Nc1ccc(C(=O)Oc2ccccc2)c(O)c1` [phenyl-aminosalicylate] (10 µM), the morphology score in assay [1] worked out at 0.0987. For the same molecule, in assay [2], the SARS-CoV-2 infection rate is 104% (inactive).
As for `CNC(=O)[C@@H](NC(=O)[C@H](CC(C)C)[C@H](O)C(=O)NO)C(C)(C)C` [marimastat] (10 µM), in assay [1], the morphology score is -0.0923. Also, in assay [2], the SARS-CoV-2 infection rate is 118% (inactive).
On to `CC(C)Oc1ccc(-c2nc(-c3cccc4c3CC[C@@H]4NCCO)no2)cc1C#N` [ozanimod] (0.833333 µM), for which the morphology score in assay [1] worked out at 0.262. Also, in assay [2], the SARS-CoV-2 infection rate is 101% (inactive).
Molecule `N#Cc1ccc2[nH]cc(CCCCN3CCN(c4ccc5oc(C(N)=O)cc5c4)CC3)c2c1` [vilazodone] (0.833333 µM) came in with a morphology score in assay [1] of 0.0471. In addition, the SARS-CoV-2 infection rate in assay [2] is 102% (inactive).
In assay [1], `Clc1cccc(C(c2ccc3[nH]cnc3c2)n2ccnc2)c1` (configuration not stated) [liarozole] (10 µM) showed a morphology score of 0.138. Moreover, the SARS-CoV-2 infection rate in assay [2] is 98% (inactive).
On to `COc1cc(CCc2cc(NC(=O)c3ccc(N4CC(C)NC(C)C4)cc3)n[nH]2)cc(OC)c1` (configuration not stated) (10 µM), for which, in assay [1], the morphology score came to 0.373. Also, the SARS-CoV-2 infection rate in assay [2] was 79.5% (inactive).
Take `CN[C@@H](C)CCC=C(C)C` [isometheptene-mucate] (10 µM): the morphology score in assay [1] was -0.0576. In assay [2], the SARS-CoV-2 infection rate was 109% (inactive).
Take `Brc1c(Br)c(Br)c2[nH]nnc2c1Br` [4,5,6,7-tetrabromobenzotriazole] (10 µM): the morphology score in assay [1] was -0.0654. The SARS-CoV-2 infection rate in assay [2] is 106% (inactive).
`COC(c1ccccc1)(c1ccccc1)[C@H](Oc1nc(C)cc(C)n1)C(=O)O` [ambrisentan] (10 µM) registered a morphology score in assay [1] of -0.0233. The SARS-CoV-2 infection rate in assay [2] is 104% (inactive).
With `N=C(N)Nc1ccc(C(=O)Oc2ccc3cc(C(=N)N)ccc3c2)cc1` [nafamostat] (10 µM), the morphology score in assay [1] was determined as 0.172. Besides, the SARS-CoV-2 infection rate in assay [2] was 108% (inactive).
On the same counts, the results for `O=C(O)c1cc(O)c2c(c1)C(=O)c1cccc(O)c1C2=O` [rhein] (10 µM) are 0.272 and 99.5% (inactive).
For `CCc1cc(/C(C)=N/OCc2ccc(C3CCCCC3)c(C(F)(F)F)c2)ccc1CN1CC(C(=O)O)C1` [siponimod] (10 µM), in that order: 0.0973 and 100% (inactive).
In the case of `O=C1CC[C@@]2(O)[C@H]3Cc4ccc(O)c5c4[C@@]2(CCN3CC2CC2)[C@H]1O5` (10 µM), the morphology score in assay [1] was -0.0472. The SARS-CoV-2 infection rate in assay [2] was 106% (inactive).
As to `O=C1c2ccc(Nc3ccc(F)cc3F)cc2CCc2ccc(OC[C@H](O)CO)cc21` [skepinone-L] (10 µM), the morphology score in assay [1] is -0.053. The SARS-CoV-2 infection rate in assay [2] was 113% (inactive).
For the molecule `Cn1nc(-c2cccc(F)c2)n(C)c1=S` [suritozole] (10 µM), in assay [1], the morphology score worked out at 0.141. Besides, the SARS-CoV-2 infection rate in assay [2] is 101% (inactive).
In assay [1], `Cc1cccc(C)c1NC(=O)c1ccccc1C(=O)O` [ftaxilide] (10 µM) showed a morphology score of -0.12. Besides, in assay [2], the SARS-CoV-2 infection rate is 106% (inactive).
`c1ccc(CN2CCC3(CCc4ccccc43)CC2)cc1` (10 µM) gave a morphology score in assay [1] of 0.228. Further, in assay [2], the SARS-CoV-2 infection rate is 80.5% (inactive).
For `O[C@H]1CC[C@H](Nc2nc(-c3ccccc3)nc3[nH]ccc23)CC1` (10 µM), in assay [1], the morphology score turned out to be 0.409. The SARS-CoV-2 infection rate in assay [2] was 93% (inactive).
In assay [1], `C[N+]1(C)CCC(OC(=O)C(c2ccccc2)c2ccccc2)CC1` (10 µM) came in with a morphology score of 0.103. Moreover, in assay [2], the SARS-CoV-2 infection rate was 114% (inactive).
`CCOC(=O)CSCCC1NC(C(=O)O)CS1` (configuration not stated) [letosteine] (10 µM): the morphology score in assay [1] is -0.0697. Also, the SARS-CoV-2 infection rate in assay [2] was 117% (inactive).
`CC(C)NC(=O)N1CC[C@H](NC2=Nc3cc(F)ccc3N(CC(F)F)c3ccc(Cl)cc32)C1` (0.833333 µM) gave a morphology score in assay [1] of 0.0642. The SARS-CoV-2 infection rate in assay [2] is 89% (inactive).
In assay [1], `Cc1cc(C)c2c(c1)[C@@H](N(Cc1cc(C(F)(F)F)cc(C(F)(F)F)c1)c1nnn(C)n1)CCCN2C[C@H]1CC[C@H](C(=O)O)CC1` [evacetrapib] (10 µM) showed a morphology score of 0.0498. Besides, the SARS-CoV-2 infection rate in assay [2] is 97% (inactive).
In assay [1], `Clc1ccc([C@]23CNC[C@H]2C3)cc1Cl` [amitifadine] (10 µM) had a morphology score of 0.0575. The SARS-CoV-2 infection rate in assay [2] is 110% (inactive).
On the same counts, the results for `CCCN(CCC)[C@H]1CCc2cccc(O)c2C1` [8-hydroxy-DPAT] (10 µM) are 0.0607 and 98.5% (inactive).
On the same counts, the results for `CCCC[C@H](NC(C)=O)C(=O)N[C@H]1CC(=O)NCCCC[C@@H](C(=O)O)NC(=O)[C@H](Cc2c[nH]c3ccccc23)NC(=O)[C@H](CCCNC(=N)N)NC(=O)[C@@H](Cc2ccccc2)NC(=O)[C@H](Cc2c[nH]cn2)NC1=O` [bremelanotide] (10 µM) are 0.067 and 96.5% (inactive).
In the case of `C[C@H](CS)C(=O)N1CCC[C@H]1C(=O)O` [captopril] (10 µM), in assay [1], the morphology score is 0.0071. The SARS-CoV-2 infection rate in assay [2] was 104% (inactive).
For `Cc1ccc(O)c([C@H](CCN(C(C)C)C(C)C)c2ccccc2)c1` [tolterodine] (10 µM), in assay [1], the morphology score amounted to 0.35. Moreover, the SARS-CoV-2 infection rate in assay [2] is 77.5% (inactive).
